{
  "source": "PubChem BioAssay (NCATS)",
  "note": "Results filed as inconclusive are left out. Entries that show only a call come without a potency. Activity calls are given as the source filed them. The call rests on the fitted dose curve; in most records, active means well fitted cell-killing curve with a large enough effect; inconclusive means small, poorly fitted or top-dose-only effect, or effect the other way; inactive means flat fitted curve, though single readings scatter. Potency means the concentration at half of the fitted maximal effect.",
  "data": [
    {"test_system": "Tov112D", "test": "Primary qHTS to identify gynecologic anti-cancer compounds using libraries of approved drugs and bioactive compounds (AID 1345084); further: nearly all actives have a fitted effect of over 55% in size", "settings": "Gynecologic cancer cell panel viability, ATPlite luminescence, 48 h; series mostly up to 57.5 µM", "in_short": "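Five-concentration response, 48 h; readout is ATP-driven luciferase luminescence.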", "values": [
      {"smiles": "CN1CC[C@H](c2c(O)cc(O)c3c(=O)cc(-c4ccccc4Cl)oc23)[C@H](O)C1", "Potency": "1120 nM (active)"},
      {"smiles": "Cc1cccc(C)c1NC(=O)c1ccc(N)cc1", "Potency": "inactive"},
      {"smiles": "COC(=O)/C=C(/C)N", "Potency": "inactive"},
      {"smiles": "CCCCOCCOC(=O)c1cccnc1", "Potency": "inactive"},
      {"smiles": "C/C(=N/NC(=O)c1ccncc1)C(=O)O", "Potency": "inactive"},
      {"smiles": "Nc1ccc([N+](=O)[O-])c(C(F)(F)F)c1", "Potency": "inactive"},
      {"smiles": "Cc1[nH]cnc1-c1ccc(Cl)cc1", "Potency": "inactive"},
      {"smiles": "COC(=O)c1cc(S(N)(=O)=O)ccc1OC", "Potency": "inactive"},
      {"smiles": "COC(=O)C1=CO[C@@H](O)[C@@H]2C(CO)=CC[C@H]12", "Potency": "inactive"},
      {"smiles": "CCN1CCCC1CN", "note": "(centres undefined)", "Potency": "inactive"},
      {"smiles": "O=c1[nH]c2ccccc2c(=O)n1CCCl", "Potency": "inactive"},
      {"smiles": "CN(C)c1cc2c(Nc3ccc4c(cnn4Cc4ccccc4)c3)ncnc2cn1", "Potency": "inactive"},
      {"smiles": "CC1(C)O[C@@H]2C[C@H]3[C@@H]4CCC5=CC(=O)C=C[C@]5(C)[C@@]4(F)[C@@H](O)C[C@]3(C)[C@]2(C(=O)CO)O1", "Potency": "inactive"},
      {"smiles": "CCCN(CCC)C(=O)C(CCC(=O)OCCCN1CCN(CCOC(=O)Cc2c(C)n(C(=O)c3ccc(Cl)cc3)c3ccc(OC)cc23)CC1)NC(=O)c1ccccc1", "note": "(centres undefined)", "Potency": "inactive"},
      {"smiles": "COc1cc(OC)nc(O[C@H](C(=O)O)C(OC)(c2ccccc2)c2ccccc2)n1", "Potency": "inactive"},
      {"smiles": "CNC[C@H](O)[C@@H](O)[C@H](O)[C@H](O)CO", "Potency": "inactive"},
      {"smiles": "O=C(c1cc(O)c(O)c(O)c1)c1ccc(O)c(O)c1O", "Potency": "inactive"},
      {"smiles": "CN(C)CCN1CCN(c2cccc(Cl)c2)C1=O", "Potency": "inactive"},
      {"smiles": "Cc1ccc(CCn2c3c(c4cc(Cl)ccc42)CN(C)CC3)cn1", "Potency": "inactive"}
    ]}
  ]
}
